29 compounds from PubChem BioAssay (NCATS) can be followed below.

Inconclusive results are not listed. Unmarked numbers belong to inactive results. Active and inactive are the calls of the source. Calls come from the whole dose curve; as a rule, active = well fitted cell-killing curve with a large enough effect; inconclusive = small, poorly fitted or top-dose-only effect, or effect the other way; inactive = flat fitted curve, though single readings scatter.

What all share (assay): Primary qHTS to identify gynecologic anti-cancer compounds using libraries of approved drugs and bioactive compounds (AID 1345084); note: nearly all actives have a fitted effect of over 55% in size
What all share (details): Gynecologic cancer cell panel viability, ATPlite luminescence, 48 h; series mostly up to 57.5 µM
On the technique in general: qHTS replaces the single test concentration by a dilution series.

For assay [1], the system named is SKOV3. Summed up:
(§1)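 ATP-based viability (ATPlite), 1,000 cells/well, 16 h pre-incubation, 48 h compound at 37 C, 5% CO2, 15 min RT before read.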

In assay [2] the test system is Tov-21-G. Summed up:
as §1

Assay [3] concerns Tov112D. Summed up: as §1
% is set by controls: 0 for no effect and ±100 for the full control effect; potency is the fitted concentration of half-maximal effect.

Regarding `COc1cc(CCC2=NN=C(NC(=O)c3ccc(N4C[C@@H](C)N[C@@H](C)C4)cc3)C2)cc(OC)c1`, the results for the Potency in assay [1] and in assay [2] were 12.6 µM (active) and 22.4 µM (active), respectively.
For `CCN(CC)CCCCCCNc1cc(OC)cc2c(C)ccnc12`, the Potency entry in assay [1] and in assay [2] was “inactive” throughout.
For the compound `C=CC(C)(O)CC/C=C(\C)C(=O)OC1C(O)C(CO)OC(OC(=O)C23CCC(C)(C)CC2C2=CCC4C5(C)CCC(OC6OC(COC7OCC(OC(C)=O)C(O)C7OC7OC(COC(C)=O)C(O)C(O)C7OC(C)=O)C(O)C(O)C6OC6OCC(O)C(O)C6O)C(C)(C)C5CCC4(C)C2(C)C(O)C3O)C1OC1OCC(OC2OCC(O)C(OC3OCC(O)C(O)C3O)C2O)C(O)C1O` (configuration not stated), the activity change, negative = cytotoxicity is 0.6% [at 6.55 µM] in assay [1] and -26.1% [at 6.55 µM] in assay [2].
Regarding `COc1ccc(S(=O)(=O)Nc2c(C)cc(C)cc2C)cc1`, the Potency result in assay [1] and in assay [2] was “inactive” each time.
`C/C=C(/C=C(C)/C=C/C=C/C=C(\C)C(=O)C12OC1C(O)(CCO)NC2=O)C(=O)OC` (configuration not stated): the Potency entry in assay [1], in assay [2] and in assay [3] was “inactive” in each case.
Take `C[C@@H]1C[C@H](C)CN(CCC(=O)Nc2ccc(Br)cc2)C1`: the Potency result in assay [1] and in assay [2] was “inactive” in each case.
Turning to `O=c1[nH]c2ccc(C#CCN3CCC(Cc4ccccc4)CC3)cc2[nH]1`, the Potency entry in assay [1], in assay [2] and in assay [3] was “inactive” in each case.
For the compound `c1ccc(-c2cnn3cc(-c4ccc(OCCN5CCOCC5)cc4)cnc23)cc1`, in assay [1], the Potency was 15.8 µM (active). Also, the Potency entry in assay [2] was “inactive”.
Take `CC(C)(C)c1ccc2c(c1)CC[C@H]2NC(=O)Nc1cccc2[nH]ncc12`: the Potency entry in assay [1], in assay [2] and in assay [3] was “inactive” each time.
On to `Cn1ncc(Cl)c1-c1cc(C(=O)N[C@H](CN)Cc2cccc(F)c2)sc1Cl`, for which the Potency in assay [1] was 14.1 µM (active); in assay [2], 1.58 µM (active).
For `COc1ccc(C2(CNC(=O)c3ccc(NC(=O)c4ccco4)cc3)CCOCC2)cc1` the same measures were “inactive” and “inactive”.
With `O=C1C(Cc2ccc(O)cc2)N2C(=O)CCN(C(=O)NCc3ccccc3)C2CN1Cc1cccc2ccccc12` (configuration not stated), the Potency in assay [1] is 20 µM (active); in assay [2], 7.94 µM (active).
For `O=C(NCC1(N2CCN(c3ccccc3)CC2)CCOCC1)c1cccnc1Sc1ccccc1` the same measures were “inactive” and “inactive”.
For the compound `C[C@@H](N[C@H]1CCCC[C@@H]1NC(=O)c1ccc(Cl)cc1)c1cccc2ccccc12`, in assay [1], the Potency was 31.6 µM (active). Moreover, the Potency entry in assay [2] is “inactive”.
For the compound `C=CCCN1CCC2(CC1)CN(C(=O)c1c(F)cccc1F)c1ccc(Cl)cc12`, the Potency result in assay [1], in assay [2] and in assay [3] was “inactive” throughout.
In the case of `CNC(=O)COC(=O)N1CCC(CCc2ccc(Cl)cc2)CC1`, the Potency entry in assay [1], in assay [2] and in assay [3] was “inactive” throughout.
As to `Cc1cc2c(F)c(Oc3ncnn4cc(OCC(C)OC(=O)C(C)N)c(C)c34)ccc2[nH]1` (configuration not stated), the Potency result in assay [1] and in assay [2] was “inactive” throughout.
With `Cn1ncc(Cl)c1-c1cc(C(=O)N[C@H](CN)Cc2ccc(F)c(F)c2)oc1Cl`, the Potency in assay [1] is 4.47 µM (active); in assay [2], 0.708 µM (active).
For the compound `CCN(CC)C(=O)C(c1ccccc1)N1CCN(c2ccc(NC(=O)c3ccccc3-c3cccnc3)cc2F)CC1` (configuration not stated), the Potency result in assay [1], in assay [2] and in assay [3] was “inactive” throughout.
Take `C/C=C/[C@@H]1C=C[C@@H]2C[C@H](C)CC[C@H]2[C@]1(C)/C(O)=C1/C(=O)[C@@H](CO)N(C)C1=O`: the Potency entry in assay [1], in assay [2] and in assay [3] was “inactive” in each case.
For `Cc1ccc(C(C)C)c(O[C@@H]2O[C@H](CO)[C@@H](O)[C@H](O)[C@H]2O)c1`, the Potency entry in assay [1] and in assay [2] was “inactive” each time.
On to `CC(OC1OCCN(Cc2n[nH]c(=O)[nH]2)C1c1ccc(F)cc1)c1cc(C(F)(F)F)cc(C(F)(F)F)c1` (configuration not stated), for which the Potency entry in assay [1] and in assay [2] was “inactive” each time.
For `C=CC(C)(O)CC/C=C(/C)COC(=O)C(C)C1CCC(C)(C=C)O1` (configuration not stated), the Potency result in assay [1] and in assay [2] was “inactive” each time.
In the case of `Nc1nc(Nc2ccc3c(c2)CCC(N2CCCC2)CC3)nn1-c1cc2c(nn1)-c1ccccc1CCC2` (configuration not stated), the figures for the Potency in assay [1] and in assay [2] were 7.08 µM (active) and 22.4 µM (active), respectively.
On to `C/C=C(\C)C(=O)O[C@H]1C[C@](C)(O)[C@H]2CC=C(C)[C@H]2[C@@H]2OC(=O)[C@H](C)[C@H]21`, for which the Potency entry in assay [1], in assay [2] and in assay [3] was “inactive” each time.
With `NC(=O)N1CCC(CC(=O)N2CCC(C3c4ncc(Br)cc4CCc4cc(Cl)cc(Br)c43)CC2)CC1` (configuration not stated), the Potency result in assay [1] and in assay [2] was “inactive” in each case.
For the compound `CCOc1cc(C(C)(C)C)ccc1C1=NC(C)(c2ccc(Cl)cc2)C(C)(c2ccc(Cl)cc2)N1C(=O)N1CCN(CCCS(C)(=O)=O)CC1` (configuration not stated), the Potency result in assay [1] was “inactive”. Also, the Potency in assay [2] is 15.8 µM (active).
For `C=C(C)C(=O)OC1CC2(C)OC(=CC2=O)C(=C)CC2OC(=O)C(=C)C12` (configuration not stated) the same measures were 10 µM (active) and 4.47 µM (active).
For the compound `O=c1[nH]c([C@@H]2CCCN2)nc2c1oc1ccc(Cl)cc12`, the Potency result in assay [1], in assay [2] and in assay [3] was “inactive” in each case.
